# Coupling enz: coupling enzyme interference in Giardia aldolase counter-screen; AID 2472; activity change, negative = inhibition, % at 58.2 µM, hits read low; 290,000 compounds, 0.67% hits; coupling enzyme system counterscreen, AmpLite Red fluorescence; in the data active = activity change below about -30%
#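 Counterscreen of the coupled detection system alone, without aldolase: glyceraldehyde-3-phosphate coupling enzymes plus AmpLite Red readout. Compounds at 57.5 uM final, 10 min RT preincubation, 20 min RT reaction, fluorescence 525/598 nm.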
# Tau fluor cs: counter-screen for tau fibril formation inhibitors; AID 1463; Potency, µM (highest dose often 57.7 µM), for the others: top-dose activity change, negative = decrease; tau K18 P301L Alexa594 fluorescence, heparin fibrillization; 280,000 compounds, 0.93% hits; note: potency is the fitted concentration of half-maximal effect; nearly all actives have a fitted effect of over 55% in size
#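 Human tau K18 P301L (15 uM unlabeled, 0.24 uM Alexa 594-labeled) in 100 mM sodium acetate pH 7 with 20 uM heparin, 6 hr at 37 C. ThT 30 uM added, 1 hr ambient; Alexa 594 FP and total fluorescence read at 555/632 nm.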
# USP1 inh: inhibitors of human USP1/UAF1 deubiquitinase. Potency, µM (highest dose often 57.1 µM), inactives show at the top dose activity change, negative = inhibition, actives largely listed as inhibitors. recombinant USP1/UAF1, Ub-Rhodamine cleavage fluorescence. 390,000 compounds, 0.23% hits. O94782; note: potency is the fitted concentration of half-maximal effect; nearly all actives have a fitted effect of over 60% in size
#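 In this screen, compounds sit with the deubiquitinase complex (1nM) for 15 min at room temperature before Ub-Rho is added at 150nM final. Fluorescence rise is then followed for 6 reads every 60 seconds.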
# Tau fibril FP: inhibitors of human tau fibril formation | K18 P301L tau heparin fibrillization, Alexa594 FP, 6 h | Potency, µM (series often up to 57.7 µM), inactives show at the highest dose activity, negative = inhibition, usual class: inhibitors | P10636 | 280,000 compounds, 0.39% hits; note: potency is the fitted concentration of half-maximal effect; nearly all actives have a fitted effect of over 55% in size
# Target sequence (P10636 561-689 P618L limits assumed): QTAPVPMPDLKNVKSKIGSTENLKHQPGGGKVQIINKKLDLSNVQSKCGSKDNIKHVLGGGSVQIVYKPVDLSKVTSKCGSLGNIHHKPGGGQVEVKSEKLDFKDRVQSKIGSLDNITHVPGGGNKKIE
#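 Steps: dispense K18 P301L tau (15 uM plus 0.24 uM Alexa 594 tracer, final) in pH 7 sodium acetate; add compound; add heparin (20 uM final); incubate 6 hr, 37 C; add ThT (30 uM final); after 1 hr ambient, read FP.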
# Tau fibril ThT: inhibitors of human tau fibril formation, thioflavin T binding. recombinant tau K18 P301L (four-repeat tau fragment), heparin-induced fibrillization, ThT fluorescence. P10636. 270,000 compounds, 2.1% hits. Potency, µM (top dose mostly 57.4 µM), inactives show top-dose activity, negative = inhibition, hits mostly inhibitors. AID 1460; note: potency is the fitted concentration of half-maximal effect; nearly all actives have a fitted effect of over 55% in size
#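 K18 P301L tau (15 uM + 0.24 uM Alexa 594-tagged), heparin 20 uM, NaOAc pH 7, 6 h 37 C; ThT 30 uM, 1 h RT, ex 450/em 510 nm.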
# * marks the source's active call; other numbers are inactive results; ? = inconclusive; . = no result shown; ! = not confirmed by another sample; [ ] = another dose, or the depositor's remark. Rows were chosen to be rich in hits. Some 2.3% of all compounds tested hit in one or more screens of this group. Unless noted, calls come from the whole dose curve; as a rule, active = well fitted curve in the direction sought with a large enough effect; inconclusive = small, poorly fitted or top-dose-only effect, or another doubt; inactive = no such curve, though single readings can be large; an effect the other way counts as inactive or inconclusive. % is set by controls: 0 for no effect and ±100 for the full control effect.
SMILES,Coupling enz,Tau fluor cs,USP1 inh,Tau fibril FP,Tau fibril ThT
COC(=O)c1ccc2c(=O)n(CCCCCC(=O)NCc3ccc(OC)cc3)c(=O)[nH]c2c1,.,6%,?,-4%,-1%
O=C1/C(=C/c2cccc(Cl)c2)CSc2sccc21,3,-29%,-20%,-2%,-17%
COc1ccc(OC)c2c1C(=O)C(Cl)=C(Cl)C2=O,-45*,?,-14%,18µM*,4.5µM*
O=C(/C=C/c1cccs1)NC(=S)NNC(=O)c1ccccc1O,7,?,-16%,6%,14µM*
CCOc1cc(CNc2ccc(O)cc2)ccc1OCc1ccc(Cl)cc1,.,14µM*[quencher],?,-8%,16µM*
COc1ccc(-c2cc(C(C)=O)c(C)n2CCC(=O)Nc2cc(Cl)ccc2C)cc1,.,-19%,-24%,1%,-7%
Cc1ccc(CNC(=O)CN(c2ccc(C(C)C)cc2)S(=O)(=O)c2c(C)n[nH]c2C)cc1,.,?,?,4%,-17%
O=C(O)c1cccc(N2C(=O)/C(=C/c3ccc(SCc4ccc(Cl)cc4)o3)SC2=S)c1,-7,?,?,?,16µM*
Cc1ccc(NC(=O)CC(C)S(=O)(=O)c2ccc3c(c2)NC(=O)CO3)cc1Cl (configuration not stated),.,-11%,-8%,-7%,0%
CC1CCCCN1C(=O)CSc1nc2ccccc2nc1Cc1ccc(Cl)cc1 (configuration not stated),.,-15%,-16%,-6%,-13%
CCc1nnc(SCc2nc(-c3cccc(Cl)c3)oc2C)c2cc3sc(C)cc3n12,.,0%,-7%,3%,-6%
COc1ccc(-c2[nH]nc3c2C(c2ccoc2)C(C#N)=C(N)O3)cc1 (configuration not stated),0,-20%,-8%,0%,?
OC(COCC(F)(F)C(F)(F)C(F)(F)C(F)F)Cn1c2ccc(Cl)cc2c2cc(Cl)ccc21 (configuration not stated),-3,?,?,10µM*,5%
Cc1ccc(N2C(=O)c3ccccc3C2=O)cc1,2,2%,-6%,0%,.
CCCCCn1c(C)c2c(OCC)cccc(=O)c2c1C,0,9%[0.0958 µM],?,-1%[0.0958 µM],.
Oc1oc(-c2ccccc2)nc1C=Nc1ccccc1,2,-28%,-9%,6%,?
COc1cc(/C=C/C(=O)OCC(=O)Nc2cc(S(=O)(=O)N3CCCCC3)ccc2C)ccc1O,1,?,-2%,10%,-5%
O=C(CSCc1ccc(Cl)cc1)N/N=C/c1c(Cl)cccc1Cl,0,-24%,-8%,?,-14%
C=C(CC(=O)OC)C[C@]1(CC(=O)OC)CC2(CC=C(C)C)C(=O)C(C(=O)c3ccccc3)=C(OC(=O)c3ccc(Br)cc3)C(CC=C(C)C)(C1)C2=O (some centres not stated),0,-13%[11.6 µM],.,0%[11.6 µM],-14%[11.5 µM]
Cc1cc2nc3c(=O)[nH]c(=O)[nH]c3nc2c([N+](=O)[O-])c1N,-30*,?,?,?,14µM*
Cc1ccccc1-c1nc(NC(=O)CSc2ncnc3sc4c(c23)CCCC4)ns1,.,-6%,-23%,-3%,-9%
COc1cc(/C=C/C(=O)c2c(O)cc(C)oc2=O)cc(OC)c1O,1,?,-28%,-14%,28µM*
O=C(Cc1ccc(Cl)cc1)c1c(O)cc(O)cc1O,6,16µM*[quencher],.,-13%,?
O=C(Cn1nc2ccccc2n1)N/N=C/c1cc(Cl)cc([N+](=O)[O-])c1O,8,?,-27%,8%,13µM*
Cc1ccsc1C1C(C#N)=C(N)N(N(C)C)C2=C1C(=O)CCC2 (configuration not stated),-44*,-4%,-19%,-6%,-1%
Cc1ccc(C(C)C)cc1NC(=O)Nc1ccc([N+](=O)[O-])cc1,-5,7.9µM*[quencher],?,32µM*,?
COc1cc2c(cc1NC(=O)Nc1ccc(C)cc1)oc1ccccc12,-2,4µM*[quencher],-10%,-7%,-4%

# Screening results as filed in PubChem BioAssay.
